# Laboratory results from the supplement of paper PMC8728848.
# Many of the other results were omitted from the sample, so the strongest signals are more common in it than they were.
# B1: PX14343I-pdi-501-30-501 (Parabacteroides distasonis) (protein)
# chain: SDQYSTETFWKTKEHASAGIMGCYNALKLWRSLHTMEFDMLTANAMPYNEANGTQAIGKGEHLSTTALIGSLWKNCYVGIGRTNTFIANVGGVDMDESEKAKMVGEAKFLRAFYYLSLVDKFGGVPLIIDAPNADEQAELPRNSKEEVVNQIVKDLEEAAAVLPDTYASSDLGRATKGAALALKARTLLYNSRWAEAAQAAKQVMESGVYQLFNDYRHFFSEDNKYNCEVIFDIEAKLPEYPTDYDQNIWRLNRPAPLKELVDTYLCVDGKTIEESPLYDPTRPYENRDPRLLKSIVCIGYPYLGKTITKEDVATTGFGVKKYTSYEDDVTIPLVERSAFNFILIRYAEVLLTYAEAQNEASGPDQSVYDAINQLRRRPDINMPEVPKGLTKDQMREVIRRERRIELTFEGLYYSDILRWKTAEKENNGMMHNYEGIEVVKRSFNPKRDYLWPIPYNQTVLNPNLEQNPNWD
# Key:
# Assay in all cases: glycan array binding signal (z-score within array); higher = stronger binding
# Settings in all cases: glycan notation: IUPAC condensed, linker removed
# [1] = target: Fuc(a1-2)Gal
# Outline: (§1)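 Glycan array data came from 3228 arrays in the Consortium for Functional Glycomics database, and only arrays with an available protein sequence were kept. Glycan names were put into IUPAC-condensed notation, and columns mapping to the same glycan were averaged. The binding signal is a within-array Z-score, averaged across arrays of one protein sequence run at different concentrations or buffers and across linkers. A negative Z-score can be read as non-binding.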
# [2] = target: Fuc(a1-2)Gal(b1-3)GlcNAc(b1-2)Man(a1-3)[Fuc(a1-2)Gal(b1-3)GlcNAc(b1-2)Man(a1-6)]Man(b1-4)GlcNAc(b1-4)GlcNAc
# Outline: as §1
# [3] = target: Fuc(a1-2)Gal(b1-3)GlcNAc(b1-3)[Gal(b1-4)GlcNAc(b1-6)]Gal(b1-4)Glc
# Outline: as §1
# [4] = target: Fuc(a1-2)Gal(b1-3)[Fuc(a1-4)]GlcNAc(b1-2)Man(a1-3)[Fuc(a1-2)Gal(b1-3)[Fuc(a1-4)]GlcNAc(b1-2)Man(a1-6)]Man(b1-4)GlcNAc(b1-4)[Fuc(a1-6)]GlcNAc(b1-4)[Fuc(a1-6)]GlcNAc
# Outline: as §1
# [5] = target: Fuc(a1-2)Gal(b1-4)GlcNAc(b1-2)[Fuc(a1-2)Gal(b1-4)GlcNAc(b1-4)]Man(a1-3)[Fuc(a1-2)Gal(b1-4)GlcNAc(b1-2)Man(a1-6)]Man(b1-4)GlcNAc(b1-4)GlcNAc
# Outline: as §1
# [6] = target: Fuc(a1-2)Gal(b1-4)GlcNAc(b1-6)GalNAc
# Outline: as §1
# [7] = target: Fuc(a1-2)Gal(b1-4)[Fuc(a1-3)]GlcNAc(b1-2)Man(a1-3)[Fuc(a1-2)Gal(b1-4)[Fuc(a1-3)]GlcNAc(b1-2)Man(a1-6)]Man(b1-4)GlcNAc(b1-4)[Fuc(a1-6)]GlcNAc
# Outline: as §1
# [8] = target: Fuc(a1-2)Gal6S(b1-4)Glc
# Outline: as §1
# [9] = target: Fuc(a1-2)[Gal(a1-3)]Gal(b1-3)GlcNAc(b1-6)GalNAc
# Outline: as §1
# [10] = target: Fuc(a1-2)[Gal(a1-3)]Gal(b1-4)GlcNAc(b1-3)GalNAc
# Outline: as §1
# [11] = target: Fuc(a1-2)[Gal(a1-3)]Gal(b1-4)[Fuc(a1-3)]GlcNAc(b1-3)GalNAc
# Outline: as §1
# [12] = target: Fuc(a1-2)[GalNAc(a1-3)]Gal
# Outline: as §1
# [13] = target: Fuc(a1-2)[GalNAc(a1-3)]Gal(b1-3)GlcNAc
# Outline: as §1
# [14] = target: Fuc(a1-2)[GalNAc(a1-3)]Gal(b1-4)GlcNAc
# Outline: as §1
# [15] = target: Fuc(a1-2)[GalNAc(a1-4)]Gal(b1-4)GlcNAc
# Outline: as §1
# [16] = target: Gal(a1-3)[Gal(a1-4)]Gal(b1-4)GlcNAc
# Outline: as §1
# [17] = target: Gal(a1-4)Gal(b1-4)GlcNAc(b1-3)Gal(b1-4)Glc
# Outline: as §1
# [18] = target: Gal(b1-3)Gal(b1-4)GlcNAc
# Outline: as §1
# [19] = target: Gal(b1-3)GalNAc(b1-4)Gal(b1-4)Glc
# Outline: as §1
# [20] = target: Gal(b1-3)GlcNAc(b1-2)Man(a1-3)[GlcNAc(b1-4)][Gal(b1-3)GlcNAc(b1-2)Man(a1-6)]Man(b1-4)GlcNAc(b1-4)GlcNAc
# Outline: as §1
# [21] = target: Gal(b1-3)GlcNAc(b1-2)[Gal(b1-3)GlcNAc(b1-6)]Man(a1-6)[Gal(b1-3)GlcNAc(b1-2)Man(a1-3)]Man(b1-4)GlcNAc(b1-4)GlcNAc
# Outline: as §1
# [22] = target: Gal(b1-3)GlcNAc(b1-3)Gal(b1-4)GlcNAc(b1-2)Man(a1-3)[Gal(b1-3)GlcNAc(b1-3)Gal(b1-4)GlcNAc(b1-2)Man(a1-6)]Man(b1-4)GlcNAc(b1-4)GlcNAc
# Outline: as §1
# [23] = target: Gal(b1-3)[Fuc(a1-4)]GlcNAc(b1-2)Man
# Outline: as §1
# [24] = target: Gal(b1-3)[Fuc(a1-4)]GlcNAc(b1-2)Man(a1-3)[Gal(b1-3)[Fuc(a1-4)]GlcNAc(b1-2)Man(a1-6)]Man(b1-4)GlcNAc(b1-4)[Fuc(a1-6)]GlcNAc
# Outline: as §1
# [25] = target: Gal(b1-4)GalNAc(b1-3)[Fuc(a1-2)]Gal(b1-4)GlcNAc
# Outline: as §1
# [26] = target: Gal(b1-4)GlcNAc(b1-2)Man(a1-3)[Man(a1-6)]Man(b1-4)GlcNAc(b1-4)GlcNAc
# Outline: as §1
# [27] = target: Gal(b1-4)GlcNAc(b1-2)[Gal(b1-4)GlcNAc(b1-6)]Man(a1-6)[GlcNAc(b1-4)][Gal(b1-4)GlcNAc(b1-2)Man(a1-3)]Man(b1-4)GlcNAc(b1-4)GlcNAc
# Outline: as §1
# [28] = target: Gal(b1-4)GlcNAc(b1-3)Gal(b1-3)GalNAc
# Outline: as §1
# [29] = target: Gal(b1-4)GlcNAc(b1-3)Gal(b1-4)GlcNAc(b1-2)Man(a1-3)[Gal(b1-4)GlcNAc(b1-3)Gal(b1-4)GlcNAc(b1-2)Man(a1-6)]Man(b1-4)GlcNAc(b1-4)GlcNAc
# Outline: as §1
# [30] = target: Gal(b1-4)GlcNAc(b1-3)Gal(b1-4)GlcNAc(b1-3)Gal(b1-4)GlcNAc(b1-3)Gal(b1-4)GlcNAc(b1-3)Gal(b1-4)GlcNAc(b1-2)[Gal(b1-4)GlcNAc(b1-3)Gal(b1-4)GlcNAc(b1-3)Gal(b1-4)GlcNAc(b1-3)Gal(b1-4)GlcNAc(b1-3)Gal(b1-4)GlcNAc(b1-6)]Man(a1-6)[Gal(b1-4)GlcNAc(b1-3)Gal(b1-4)GlcNAc(b1-3)Gal(b1-4)GlcNAc(b1-3)Gal(b1-4)GlcNAc(b1-3)Gal(b1-4)GlcNAc(b1-2)Man(a1-3)]Man(b1-4)GlcNAc(b1-4)[Fuc(a1-6)]GlcNAc
# Outline: as §1
binder,measurement,setting,value
B1,glycan array binding signal (z-score),[1],-0.249
same,glycan array binding signal (z-score),[2],1.95
same,glycan array binding signal (z-score),[3],-0.005
same,glycan array binding signal (z-score),[4],-1.15
same,glycan array binding signal (z-score),[5],1.69
same,glycan array binding signal (z-score),[6],-1.54
same,glycan array binding signal (z-score),[7],2.6
same,glycan array binding signal (z-score),[8],0.082
same,glycan array binding signal (z-score),[9],-0.008
same,glycan array binding signal (z-score),[10],0.362
same,glycan array binding signal (z-score),[11],-0.205
same,glycan array binding signal (z-score),[12],-0.237
same,glycan array binding signal (z-score),[13],0.35
same,glycan array binding signal (z-score),[14],-0.707
same,glycan array binding signal (z-score),[15],-0.33
same,glycan array binding signal (z-score),[16],2.67
same,glycan array binding signal (z-score),[17],-0.408
same,glycan array binding signal (z-score),[18],-0.375
same,glycan array binding signal (z-score),[19],-0.713
same,glycan array binding signal (z-score),[20],0.623
same,glycan array binding signal (z-score),[21],1.55
same,glycan array binding signal (z-score),[22],0.741
same,glycan array binding signal (z-score),[23],0.532
same,glycan array binding signal (z-score),[24],1.6
same,glycan array binding signal (z-score),[25],-0.377
same,glycan array binding signal (z-score),[26],-0.562
same,glycan array binding signal (z-score),[27],-0.439
same,glycan array binding signal (z-score),[28],-0.11
same,glycan array binding signal (z-score),[29],1.61
same,glycan array binding signal (z-score),[30],1.86
